# Source: ChEMBL document CHEMBL2218924, “A broad activity screen in support of a chemogenomic map for kinase signalling research and drug discovery” (Biochem J, 2013)
# Target: T1, Serine/threonine-protein kinase TAO2 (Homo sapiens) (UniProt Q9UL54)
# T1 sequence (whole entry): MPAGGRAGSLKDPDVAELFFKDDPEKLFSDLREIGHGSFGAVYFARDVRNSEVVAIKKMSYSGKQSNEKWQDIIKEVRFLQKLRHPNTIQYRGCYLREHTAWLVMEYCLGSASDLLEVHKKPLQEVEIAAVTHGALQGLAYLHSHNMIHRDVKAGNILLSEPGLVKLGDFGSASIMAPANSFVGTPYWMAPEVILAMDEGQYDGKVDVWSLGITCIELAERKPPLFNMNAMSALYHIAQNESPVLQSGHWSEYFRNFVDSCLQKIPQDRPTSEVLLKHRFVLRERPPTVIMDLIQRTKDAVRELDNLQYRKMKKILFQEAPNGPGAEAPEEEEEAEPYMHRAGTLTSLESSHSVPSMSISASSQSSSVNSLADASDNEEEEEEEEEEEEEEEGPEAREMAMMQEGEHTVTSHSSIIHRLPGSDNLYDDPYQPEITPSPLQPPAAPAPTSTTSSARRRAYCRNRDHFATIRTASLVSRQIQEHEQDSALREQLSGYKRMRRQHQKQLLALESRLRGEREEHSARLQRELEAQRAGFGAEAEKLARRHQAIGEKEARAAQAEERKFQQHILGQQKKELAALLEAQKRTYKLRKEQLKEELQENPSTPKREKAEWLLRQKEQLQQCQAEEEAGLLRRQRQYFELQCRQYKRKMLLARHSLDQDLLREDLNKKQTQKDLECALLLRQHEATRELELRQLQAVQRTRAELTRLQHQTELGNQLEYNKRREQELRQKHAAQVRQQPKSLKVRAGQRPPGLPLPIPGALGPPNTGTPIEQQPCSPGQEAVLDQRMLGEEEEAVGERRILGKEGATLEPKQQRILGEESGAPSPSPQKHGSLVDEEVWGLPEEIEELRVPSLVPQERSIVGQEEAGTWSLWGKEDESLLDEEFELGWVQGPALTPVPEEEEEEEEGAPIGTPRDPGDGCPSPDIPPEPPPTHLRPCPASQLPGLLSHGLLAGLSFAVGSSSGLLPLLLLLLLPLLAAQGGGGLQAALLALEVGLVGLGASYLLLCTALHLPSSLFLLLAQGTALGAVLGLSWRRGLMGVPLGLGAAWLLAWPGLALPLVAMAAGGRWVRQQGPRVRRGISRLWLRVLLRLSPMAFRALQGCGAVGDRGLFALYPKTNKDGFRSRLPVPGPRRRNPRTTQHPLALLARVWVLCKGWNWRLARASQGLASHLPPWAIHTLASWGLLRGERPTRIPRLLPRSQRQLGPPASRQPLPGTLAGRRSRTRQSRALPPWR
# Details: at 10 µM
row,Compound,residual activity
1,CO[C@H]1[C@@H](OC)C[C@H](C)[C@@H](OC)C2=CC(=O)C=C(NC(=O)/C(C)=C/C=C/[C@H](OC)[C@@H](OC(N)=O)/C(C)=C/[C@@H]1C)C2=O,93%
2,O=C1NC(=O)c2c1c1c3ccccc3[nH]c1c1[nH]c3cc(Br)ccc3c21,92%
3,CCC(=O)Nc1ccc2ncnc(Nc3cccc(Br)c3)c2c1,91%
4,CC(C)n1cnc2c(NCc3ccccc3)nc(NCCCO)nc21,101%
5,CCN(CC)C(=O)c1ccc(Nc2nc(OCC3CCCCC3)c3nc[nH]c3n2)cc1,6%
6,CO[C@H]1C[C@@H]2CC[C@@H](C)[C@@](O)(O2)C(=O)C(=O)N2CCCC[C@H]2C(=O)O[C@H]([C@H](C)C[C@@H]2CC[C@@H](O)[C@H](OC)C2)CC(=O)[C@H](C)/C=C(\C)[C@@H](O)[C@@H](OC)C(=O)[C@H](C)C[C@H](C)/C=C/C=C/C=C/1C,96%
7,COc1ccc(C(=O)Nc2sc3c(c2C(N)=O)CCCC3)cc1OC,83%
8,COc1cc2ncnc(N3CCN(C(=O)Nc4ccc(Oc5ccccc5)cc4)CC3)c2cc1OC,64%
9,CC(C)n1cnc2/c(=N/c3cccc(Cl)c3)nc(NCCO)[nH]c21,63%
10,CN(C)c1ccc(/C=C2\C(=O)Nc3ccccc32)cc1,89%
11,O=[N+]([O-])c1ccc(-c2nc(-c3ccc(F)cc3)c(-c3ccncc3)[nH]2)cc1,103%
12,Cc1cc2ncc(-c3ccccc3)nc2cc1C,91%
13,CC#CC(=O)Nc1cc2c(Nc3ccc(F)c(Cl)c3)ncnc2cn1,80%
14,Nc1ccc2ncnc(NCCc3ccc(Oc4ccccc4)cc3)c2c1,91%
15,O=C1NC(=O)/C(=C/c2ccc3c(c2)OC(F)(F)O3)S1,105%
16,O=C(O)c1ccc2c3c1cccc3c(=O)n1c3ccccc3nc21,91%
17,Cc1ccc(S(=O)(=O)/C=C/C#N)cc1,109%
18,Cc1ccc(NC2=CC(=O)c3sc(C)nc3C2=O)cc1,88%

row,Compound,residual activity
1,CC(=O)c1ccc(N2CCOCC2)cc1O,94%
2,O=C1NC(=O)/C(=C\c2ccc3nccnc3c2)S1,44%
3,COc1cccc(-c2cc(=O)c3ccccc3o2)c1N,92%
4,N#CCCc1ccc2c(c1)-c1[nH]c3ccc([N+](=O)[O-])cc3c1CC(=O)N2,52%
5,COc1cc2ncnc(Nc3ccc(Oc4ccccc4)cc3)c2cc1OC,106%
6,NC(=O)c1ccc2[nH]c(-c3ccc(Oc4ccc(Cl)cc4)cc3)nc2c1,99%
7,COc1cc2ncnc(Nc3ccc(O)c(Br)c3)c2cc1OC,75%
8,O=c1cc(-c2cccc3c2Sc2ccccc2S3)oc(N2CCOCC2)c1,90%
9,Nc1cccc(-c2cc3c(Oc4cccc(O)c4)ncnc3[nH]2)c1,26%
10,O=C(Nc1cccc(Nc2nccc(Nc3cccc(C(F)(F)F)c3)n2)c1)C1CC1,29%
11,Oc1n[nH]c2nnc(-c3c(-c4ccccc4)nn4ccccc34)cc12,96%
12,C[C@@H](N)[C@H]1CC[C@H](C(=O)Nc2ccncc2)CC1,109%
13,O=C1Nc2cc(Br)ccc2/C1=C1/Nc2ccccc2/C1=N\O,91%
14,O=Nc1c(-c2c(O)[nH]c3ccccc23)[nH]c2ccccc12,26%
15,Nc1n[nH]c2nnc(-c3c(-c4ccccc4)nn4ccccc34)cc12,50%
16,CCN(CC)CCCCN1c2ccccc2Oc2ccc(Cl)cc21,92%
17,O=C(Nc1cccc(Nc2cc(Nc3cccc(C(F)(F)F)c3)ncn2)c1)C1CC1,80%

# Target: T2, Serine/threonine-protein kinase TAO3 (Homo sapiens) (UniProt Q9H2K8)
# T2 sequence (whole entry): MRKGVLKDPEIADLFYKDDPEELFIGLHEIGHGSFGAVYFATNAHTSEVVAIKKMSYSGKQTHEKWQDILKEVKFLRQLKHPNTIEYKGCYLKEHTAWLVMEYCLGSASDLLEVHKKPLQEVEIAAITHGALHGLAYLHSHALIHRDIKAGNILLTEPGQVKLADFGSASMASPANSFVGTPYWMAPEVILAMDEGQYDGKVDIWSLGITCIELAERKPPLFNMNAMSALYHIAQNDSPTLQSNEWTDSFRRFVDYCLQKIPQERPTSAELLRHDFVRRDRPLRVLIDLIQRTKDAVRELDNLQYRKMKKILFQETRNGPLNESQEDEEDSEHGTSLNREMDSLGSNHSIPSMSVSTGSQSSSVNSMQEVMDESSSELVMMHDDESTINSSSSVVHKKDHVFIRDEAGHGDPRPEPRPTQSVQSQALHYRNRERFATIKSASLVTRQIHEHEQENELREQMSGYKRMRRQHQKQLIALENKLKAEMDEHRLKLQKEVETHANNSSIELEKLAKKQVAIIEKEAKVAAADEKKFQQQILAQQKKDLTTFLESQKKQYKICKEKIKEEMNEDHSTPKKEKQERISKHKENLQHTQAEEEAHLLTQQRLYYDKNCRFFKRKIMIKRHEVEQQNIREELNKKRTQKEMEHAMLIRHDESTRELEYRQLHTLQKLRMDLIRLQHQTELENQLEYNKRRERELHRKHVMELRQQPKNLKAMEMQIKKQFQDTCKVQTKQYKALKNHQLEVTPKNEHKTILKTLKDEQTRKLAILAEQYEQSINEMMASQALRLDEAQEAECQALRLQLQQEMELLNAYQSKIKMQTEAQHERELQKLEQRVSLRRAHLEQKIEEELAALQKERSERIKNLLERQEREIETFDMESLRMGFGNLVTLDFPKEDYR
# Details: at 1 µM
row,Compound,residual activity
1,CO[C@H]1[C@@H](OC)C[C@H](C)[C@@H](OC)C2=CC(=O)C=C(NC(=O)/C(C)=C/C=C/[C@H](OC)[C@@H](OC(N)=O)/C(C)=C/[C@@H]1C)C2=O,107%
2,O=C1NC(=O)c2c1c1c3ccccc3[nH]c1c1[nH]c3cc(Br)ccc3c21,93%
3,CCC(=O)Nc1ccc2ncnc(Nc3cccc(Br)c3)c2c1,96%
4,CC(C)n1cnc2c(NCc3ccccc3)nc(NCCCO)nc21,97%
5,CCN(CC)C(=O)c1ccc(Nc2nc(OCC3CCCCC3)c3nc[nH]c3n2)cc1,70%
6,CO[C@H]1C[C@@H]2CC[C@@H](C)[C@@](O)(O2)C(=O)C(=O)N2CCCC[C@H]2C(=O)O[C@H]([C@H](C)C[C@@H]2CC[C@@H](O)[C@H](OC)C2)CC(=O)[C@H](C)/C=C(\C)[C@@H](O)[C@@H](OC)C(=O)[C@H](C)C[C@H](C)/C=C/C=C/C=C/1C,97%
7,COc1ccc(C(=O)Nc2sc3c(c2C(N)=O)CCCC3)cc1OC,91%
8,COc1cc2ncnc(N3CCN(C(=O)Nc4ccc(Oc5ccccc5)cc4)CC3)c2cc1OC,85%
9,CC(C)n1cnc2/c(=N/c3cccc(Cl)c3)nc(NCCO)[nH]c21,93%
10,CN(C)c1ccc(/C=C2\C(=O)Nc3ccccc32)cc1,100%
11,O=[N+]([O-])c1ccc(-c2nc(-c3ccc(F)cc3)c(-c3ccncc3)[nH]2)cc1,98%
12,Cc1cc2ncc(-c3ccccc3)nc2cc1C,100%
13,CC#CC(=O)Nc1cc2c(Nc3ccc(F)c(Cl)c3)ncnc2cn1,96%
14,Nc1ccc2ncnc(NCCc3ccc(Oc4ccccc4)cc3)c2c1,110%
15,O=C1NC(=O)/C(=C/c2ccc3c(c2)OC(F)(F)O3)S1,103%
16,O=C(O)c1ccc2c3c1cccc3c(=O)n1c3ccccc3nc21,91%
17,Cc1ccc(S(=O)(=O)/C=C/C#N)cc1,92%
18,Cc1ccc(NC2=CC(=O)c3sc(C)nc3C2=O)cc1,94%

row,Compound,residual activity
1,CC(=O)c1ccc(N2CCOCC2)cc1O,101%
2,O=C1NC(=O)/C(=C\c2ccc3nccnc3c2)S1,72%
3,COc1cccc(-c2cc(=O)c3ccccc3o2)c1N,95%
4,N#CCCc1ccc2c(c1)-c1[nH]c3ccc([N+](=O)[O-])cc3c1CC(=O)N2,56%
5,COc1cc2ncnc(Nc3ccc(Oc4ccccc4)cc3)c2cc1OC,103%
6,NC(=O)c1ccc2[nH]c(-c3ccc(Oc4ccc(Cl)cc4)cc3)nc2c1,98%
7,COc1cc2ncnc(Nc3ccc(O)c(Br)c3)c2cc1OC,82%
8,O=c1cc(-c2cccc3c2Sc2ccccc2S3)oc(N2CCOCC2)c1,94%
9,Nc1cccc(-c2cc3c(Oc4cccc(O)c4)ncnc3[nH]2)c1,84%
10,O=C(Nc1cccc(Nc2nccc(Nc3cccc(C(F)(F)F)c3)n2)c1)C1CC1,104%
11,Oc1n[nH]c2nnc(-c3c(-c4ccccc4)nn4ccccc34)cc12,89%
12,C[C@@H](N)[C@H]1CC[C@H](C(=O)Nc2ccncc2)CC1,105%
13,O=C1Nc2cc(Br)ccc2/C1=C1/Nc2ccccc2/C1=N\O,68%
14,O=Nc1c(-c2c(O)[nH]c3ccccc23)[nH]c2ccccc12,85%
15,Nc1n[nH]c2nnc(-c3c(-c4ccccc4)nn4ccccc34)cc12,87%
16,CCN(CC)CCCCN1c2ccccc2Oc2ccc(Cl)cc21,101%
17,O=C(Nc1cccc(Nc2cc(Nc3cccc(C(F)(F)F)c3)ncn2)c1)C1CC1,100%
